# The supplement of paper PMC6658780
# Where a name gives a salt, the structure may show the parent alone. ± gives the standard deviation of the averaged measurements.
# System: Klebsiella pneumoniae KPC-119
# Assay: percent growth inhibition of drug + antibiotic vs DMSO control; higher = more growth inhibition
# Details: antibiotic (0.125x MIC): colistin; 7 µM
row,Structure (SMILES),percent growth inhibition
1,CN1CCN(c2c(F)cc3c(=O)c(C(=O)O)cn4c3c2SCC4)CC1 [Rufloxacin],96.6 ± 3.1%
2,C[C@@H]1CN(c2c(F)c(N)c3c(=O)c(C(=O)O)cn(C4CC4)c3c2F)C[C@H](C)N1 [Sparfloxacin],99.4 ± 0.42%
3,CC1CCc2cc(F)cc3c(=O)c(C(=O)O)cn1c23 (stereo not drawn) [Flumequine],88.42 ± 0.76%
4,CN(C)CCCN1c2ccccc2Sc2ccc(Cl)cc21 [Chlorpromazine hydrochloride],41.9 ± 12%
5,NCC[C@H](O)C(=O)N[C@@H]1C[C@H](N)[C@@H](O[C@H]2O[C@H](CN)[C@@H](O)[C@H](O)[C@H]2O)[C@H](O)[C@H]1O[C@H]1O[C@H](CO)[C@@H](O)[C@H](N)[C@H]1O [Amikacin hydrate],38.9 ± 2.6%
6,CCn1cc(C(=O)O)c(=O)c2cc(F)c(N3CCNCC3)nc21 [Enoxacin],13.6 ± 6.1%
7,CN(C(=O)CN(CCO)CC(=O)N(C)C(C)(C)Cc1ccccc1)C(C)(C)Cc1ccccc1 [Oxethazaine],4.52 ± 0.46%
8,C[C@H]1c2cccc(O)c2C(=O)C2=C(O)[C@]3(O)C(=O)C(C(N)=O)=C(O)[C@@H](N(C)C)[C@@H]3[C@@H](O)[C@@H]21 [Doxycycline hydrochloride],42.8 ± 2.2%
9,COc1cc(C)nc(-n2nc(C)cc2OC)n1 [Epirizole],55.5 ± 7.9%
10,C=CC1=C(C(=O)O)N2C(=O)[C@@H](NC(=O)/C(=N\OCC(=O)O)c3csc(N)n3)[C@H]2SC1 [Cefixime],9.79 ± 12%
11,CCCCC(CC)CNC(=N)NC(=N)NCCCCCCNC(=N)NC(=N)NCC(CC)CCCC (stereo not drawn) [Alexidine dihydrochloride],98.02 ± 0.96%
12,CC1COc2c(N3CCN(C)CC3)c(F)cc3c(=O)c(C(=O)O)cn1c23 (stereo not drawn) [Ofloxacin],98.02 ± 0.8%
13,COC(=O)N/N=C/c1c[n+]([O-])c2ccccc2[n+]1[O-] [Carbadox],34.1 ± 0.81%

# Same assay, conditions: antibiotic (0.125x MIC): colistin; 20 µM
row,Structure (SMILES),percent growth inhibition
1,CN1CCN(c2c(F)cc3c(=O)c(C(=O)O)cn4c3c2SCC4)CC1 [Rufloxacin],93.89 ± 0.36%
2,C[C@@H]1CN(c2c(F)c(N)c3c(=O)c(C(=O)O)cn(C4CC4)c3c2F)C[C@H](C)N1 [Sparfloxacin],99.2 ± 0.83%
3,CC1CCc2cc(F)cc3c(=O)c(C(=O)O)cn1c23 (stereo not drawn) [Flumequine],95.6 ± 2.3%
4,CN(C)CCCN1c2ccccc2Sc2ccc(Cl)cc21 [Chlorpromazine hydrochloride],2.49 ± 2.4%
5,NCC[C@H](O)C(=O)N[C@@H]1C[C@H](N)[C@@H](O[C@H]2O[C@H](CN)[C@@H](O)[C@H](O)[C@H]2O)[C@H](O)[C@H]1O[C@H]1O[C@H](CO)[C@@H](O)[C@H](N)[C@H]1O [Amikacin hydrate],92.29 ± 0.57%
6,CCn1cc(C(=O)O)c(=O)c2cc(F)c(N3CCNCC3)nc21 [Enoxacin],97.72 ± 0.24%
7,CN(C(=O)CN(CCO)CC(=O)N(C)C(C)(C)Cc1ccccc1)C(C)(C)Cc1ccccc1 [Oxethazaine],95.6 ± 1.6%
8,C[C@H]1c2cccc(O)c2C(=O)C2=C(O)[C@]3(O)C(=O)C(C(N)=O)=C(O)[C@@H](N(C)C)[C@@H]3[C@@H](O)[C@@H]21 [Doxycycline hydrochloride],91.4 ± 2.1%
9,COc1cc(C)nc(-n2nc(C)cc2OC)n1 [Epirizole],-4.39 ± 3.8%
10,C=CC1=C(C(=O)O)N2C(=O)[C@@H](NC(=O)/C(=N\OCC(=O)O)c3csc(N)n3)[C@H]2SC1 [Cefixime],97.8 ± 1.9%
11,CCCCC(CC)CNC(=N)NC(=N)NCCCCCCNC(=N)NC(=N)NCC(CC)CCCC (stereo not drawn) [Alexidine dihydrochloride],94.8 ± 1.6%
12,CC1COc2c(N3CCN(C)CC3)c(F)cc3c(=O)c(C(=O)O)cn1c23 (stereo not drawn) [Ofloxacin],97.8 ± 1.4%
13,COC(=O)N/N=C/c1c[n+]([O-])c2ccccc2[n+]1[O-] [Carbadox],87.5 ± 11%

# Same assay, conditions: antibiotic (0.125x MIC): gentamicin; 7 µM
row,Structure (SMILES),percent growth inhibition
1,CO/N=C(\C(=O)N[C@@H]1C(=O)N2C(C(=O)O)=C(C[N+]3(C)CCCC3)CS[C@H]12)c1csc(N)n1 [Cefepime hydrochloride],37.1 ± 3.7%
2,NCC[C@H](O)C(=O)N[C@@H]1C[C@H](N)[C@@H](O[C@H]2O[C@H](CN)[C@@H](O)[C@H](O)[C@H]2O)[C@H](O)[C@H]1O[C@H]1O[C@H](CO)[C@@H](O)[C@H](N)[C@H]1O [Amikacin hydrate],30.1 ± 9.4%
3,CCn1cc(C(=O)O)c(=O)c2cc(F)c(N3CCNCC3)nc21 [Enoxacin],-1.06 ± 6.9%
4,C=CC1=C(C(=O)O)N2C(=O)[C@@H](NC(=O)/C(=N\OCC(=O)O)c3csc(N)n3)[C@H]2SC1 [Cefixime],29.8 ± 2%
5,CCCCC(CC)CNC(=N)NC(=N)NCCCCCCNC(=N)NC(=N)NCC(CC)CCCC (stereo not drawn) [Alexidine dihydrochloride],99.857 ± 0.088%
6,CC1COc2c(N3CCN(C)CC3)c(F)cc3c(=O)c(C(=O)O)cn1c23 (stereo not drawn) [Ofloxacin],99.97 ± 0.11%
7,COC(=O)N/N=C/c1c[n+]([O-])c2ccccc2[n+]1[O-] [Carbadox],15.7 ± 0.29%
